# ChEMBL document CHEMBL2218924, “A broad activity screen in support of a chemogenomic map for kinase signalling research and drug discovery” (Biochem J, 2013)
# Molecular target: Macrophage colony-stimulating factor 1 receptor (Homo sapiens) (UniProt P07333)
# Conditions: at 1 µM
# Macrophage colony-stimulating factor 1 receptor (Homo sapiens), sequence (P07333 whole entry): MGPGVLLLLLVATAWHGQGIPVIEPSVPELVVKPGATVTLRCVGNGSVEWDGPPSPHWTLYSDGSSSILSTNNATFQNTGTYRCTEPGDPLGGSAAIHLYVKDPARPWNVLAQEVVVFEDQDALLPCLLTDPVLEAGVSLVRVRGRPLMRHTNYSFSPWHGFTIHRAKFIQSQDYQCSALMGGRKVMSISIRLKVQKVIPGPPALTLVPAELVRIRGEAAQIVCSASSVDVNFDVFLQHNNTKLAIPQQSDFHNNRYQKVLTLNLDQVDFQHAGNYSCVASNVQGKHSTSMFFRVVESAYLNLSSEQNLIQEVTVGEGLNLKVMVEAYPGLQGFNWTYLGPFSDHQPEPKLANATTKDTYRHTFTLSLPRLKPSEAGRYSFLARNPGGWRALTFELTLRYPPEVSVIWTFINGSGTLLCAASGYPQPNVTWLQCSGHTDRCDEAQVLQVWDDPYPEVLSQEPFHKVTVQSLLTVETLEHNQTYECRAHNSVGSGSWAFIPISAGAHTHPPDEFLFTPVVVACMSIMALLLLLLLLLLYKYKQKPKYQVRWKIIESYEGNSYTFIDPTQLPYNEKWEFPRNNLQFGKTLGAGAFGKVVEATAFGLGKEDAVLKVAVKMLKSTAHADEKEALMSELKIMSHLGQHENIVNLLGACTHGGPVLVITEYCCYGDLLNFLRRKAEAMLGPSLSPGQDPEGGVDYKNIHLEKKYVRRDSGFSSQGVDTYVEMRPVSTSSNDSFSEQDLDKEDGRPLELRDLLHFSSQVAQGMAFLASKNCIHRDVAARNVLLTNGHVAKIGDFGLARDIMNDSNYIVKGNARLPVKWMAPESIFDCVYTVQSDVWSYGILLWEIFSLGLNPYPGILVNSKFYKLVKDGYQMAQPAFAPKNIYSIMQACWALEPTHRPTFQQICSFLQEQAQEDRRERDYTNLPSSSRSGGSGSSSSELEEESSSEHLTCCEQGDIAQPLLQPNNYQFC
row,Compound,residual activity [%]
1,CC(=O)O/N=C1\C(=C2\C(=O)Nc3cc(Br)ccc32)Nc2ccccc21,33
2,Oc1n[nH]c2nnc(-c3c(-c4ccccc4)nn4ccccc34)cc12,49
3,Cn1cnc2cc3c(Nc4cccc(Br)c4)ncnc3cc21,94
4,O=C(O)c1ccc2c3c1cccc3c(=O)n1c3ccccc3nc21,102
5,Nc1nc(Nc2ccc(S(N)(=O)=O)cc2)nn1C(=S)Nc1c(F)cccc1F,5
6,CCC(=O)Nc1ccc2ncnc(Nc3cccc(Br)c3)c2c1,94
7,CO[C@H]1C[C@@H]2CC[C@@H](C)[C@@](O)(O2)C(=O)C(=O)N2CCCC[C@H]2C(=O)O[C@H]([C@H](C)C[C@@H]2CC[C@@H](O)[C@H](OC)C2)CC(=O)[C@H](C)/C=C(\C)[C@@H](O)[C@@H](OC)C(=O)[C@H](C)C[C@H](C)/C=C/C=C/C=C/1C,85
8,O=C1NC(=O)/C(=C/c2ccc3c(c2)OC(F)(F)O3)S1,56
9,O=C1Nc2ccccc2/C1=C1/Nc2ccccc2/C1=N\OCCC(O)CO (stereo not given),1
10,O=c1c2ccccc2[nH]c(=S)n1CCN1CCC(=C(c2ccc(F)cc2)c2ccc(F)cc2)CC1,69
11,CC(C)n1cnc2c(NCc3ccccc3)nc(NCCCO)nc21,101
12,Cc1nc2cc3nc(-c4cccs4)cnc3cc2n1C,52
13,COc1cc2ncnc(Nc3ccc(O)c(Br)c3)c2cc1OC,63
14,CCOc1cc2ncnc(Nc3cccc(Br)c3)c2cc1OCC,73
15,Cn1cc(/C=C2\C(=O)Nc3ccc(S(N)(=O)=O)cc32)c2ccccc21,52
16,COc1ccc(CNc2nc(N(CCO)CCO)nc3c2ncn3C(C)C)cc1,91
17,O=c1cc(-c2cccc3c2Sc2ccccc2S3)oc(N2CCOCC2)c1,101
18,O=C(Nc1cccc(Nc2nccc(Nc3cccc(C(F)(F)F)c3)n2)c1)C1CC1,14

row,Compound,residual activity [%]
1,CCN(CC)CCCCN1c2ccccc2Oc2ccc(Cl)cc21,124
2,Nc1cccc(-c2cc3c(Oc4cccc(O)c4)ncnc3[nH]2)c1,3
3,COc1ccc(OC)c2c(=S)c3ccccc3[nH]c12,84
4,COc1cccc(-c2cc(=O)c3ccccc3o2)c1N,114
5,CNc1cc2c(Nc3cccc(Br)c3)ncnc2cn1,88
6,CC(C)n1cnc2/c(=N/c3cccc(Cl)c3)nc(NCCO)[nH]c21,83
7,CN(C)c1ccc(/C=C2\C(=O)Nc3ccccc32)cc1,8
8,N#C/C(=C(\N)Sc1ccc(N)cc1)c1ccccc1C(F)(F)F,86
9,O=C1Nc2cc(Br)ccc2/C1=C1/Nc2ccccc2/C1=N\O,5
10,Ic1cccc(CSc2nnc(-c3ccncc3)o2)c1,71
11,O=C1NC(=O)c2cc(Nc3ccc(F)cc3)c(Nc3ccc(F)cc3)cc21,75
12,O=C1c2ccccc2-[n+]2ccc3c([nH]c4ccccc43)c21,68
13,COc1ccc(S(=O)(=O)N(CCO)c2ccccc2CN(C)C/C=C/c2ccc(Cl)cc2)cc1,78
14,O=C1NC(=O)/C(=C\c2ccc3nccnc3c2)S1,126
15,Oc1ccc(Nc2nc(-c3ccc(Cl)cc3)cs2)cc1,72
16,O=C1NC(=O)c2c1c1c3ccccc3[nH]c1c1[nH]c3cc(Br)ccc3c21,78
17,Oc1c2ccccc2c2c3c(cccc13)N=N2,36

# Molecular target: Macrophage colony-stimulating factor 1 receptor (Homo sapiens) (UniProt P07333)
# Conditions: at 10 µM
row,Compound,residual activity [%]
1,CC(=O)O/N=C1\C(=C2\C(=O)Nc3cc(Br)ccc32)Nc2ccccc21,16
2,Oc1n[nH]c2nnc(-c3c(-c4ccccc4)nn4ccccc34)cc12,15
3,Cn1cnc2cc3c(Nc4cccc(Br)c4)ncnc3cc21,37
4,O=C(O)c1ccc2c3c1cccc3c(=O)n1c3ccccc3nc21,75
5,Nc1nc(Nc2ccc(S(N)(=O)=O)cc2)nn1C(=S)Nc1c(F)cccc1F,0
6,CCC(=O)Nc1ccc2ncnc(Nc3cccc(Br)c3)c2c1,61
7,CO[C@H]1C[C@@H]2CC[C@@H](C)[C@@](O)(O2)C(=O)C(=O)N2CCCC[C@H]2C(=O)O[C@H]([C@H](C)C[C@@H]2CC[C@@H](O)[C@H](OC)C2)CC(=O)[C@H](C)/C=C(\C)[C@@H](O)[C@@H](OC)C(=O)[C@H](C)C[C@H](C)/C=C/C=C/C=C/1C,65
8,O=C1NC(=O)/C(=C/c2ccc3c(c2)OC(F)(F)O3)S1,72
9,O=C1Nc2ccccc2/C1=C1/Nc2ccccc2/C1=N\OCCC(O)CO (stereo not given),1
10,O=c1c2ccccc2[nH]c(=S)n1CCN1CCC(=C(c2ccc(F)cc2)c2ccc(F)cc2)CC1,84
11,CC(C)n1cnc2c(NCc3ccccc3)nc(NCCCO)nc21,77
12,Cc1nc2cc3nc(-c4cccs4)cnc3cc2n1C,8
13,COc1cc2ncnc(Nc3ccc(O)c(Br)c3)c2cc1OC,22
14,CCOc1cc2ncnc(Nc3cccc(Br)c3)c2cc1OCC,27
15,Cn1cc(/C=C2\C(=O)Nc3ccc(S(N)(=O)=O)cc32)c2ccccc21,12
16,COc1ccc(CNc2nc(N(CCO)CCO)nc3c2ncn3C(C)C)cc1,69
17,O=c1cc(-c2cccc3c2Sc2ccccc2S3)oc(N2CCOCC2)c1,74
18,O=C(Nc1cccc(Nc2nccc(Nc3cccc(C(F)(F)F)c3)n2)c1)C1CC1,2

row,Compound,residual activity [%]
1,CCN(CC)CCCCN1c2ccccc2Oc2ccc(Cl)cc21,127
2,Nc1cccc(-c2cc3c(Oc4cccc(O)c4)ncnc3[nH]2)c1,-1
3,COc1ccc(OC)c2c(=S)c3ccccc3[nH]c12,62
4,COc1cccc(-c2cc(=O)c3ccccc3o2)c1N,88
5,CNc1cc2c(Nc3cccc(Br)c3)ncnc2cn1,59
6,CC(C)n1cnc2/c(=N/c3cccc(Cl)c3)nc(NCCO)[nH]c21,39
7,CN(C)c1ccc(/C=C2\C(=O)Nc3ccccc32)cc1,2
8,N#C/C(=C(\N)Sc1ccc(N)cc1)c1ccccc1C(F)(F)F,68
9,O=C1Nc2cc(Br)ccc2/C1=C1/Nc2ccccc2/C1=N\O,8
10,Ic1cccc(CSc2nnc(-c3ccncc3)o2)c1,53
11,O=C1NC(=O)c2cc(Nc3ccc(F)cc3)c(Nc3ccc(F)cc3)cc21,54
12,O=C1c2ccccc2-[n+]2ccc3c([nH]c4ccccc43)c21,58
13,COc1ccc(S(=O)(=O)N(CCO)c2ccccc2CN(C)C/C=C/c2ccc(Cl)cc2)cc1,64
14,O=C1NC(=O)/C(=C\c2ccc3nccnc3c2)S1,112
15,Oc1ccc(Nc2nc(-c3ccc(Cl)cc3)cs2)cc1,43
16,O=C1NC(=O)c2c1c1c3ccccc3[nH]c1c1[nH]c3cc(Br)ccc3c21,68
17,Oc1c2ccccc2c2c3c(cccc13)N=N2,9
